According to PubChem BioAssay AID1259374 (The Scripps Research Institute Molecular Screening Center, 2018):
Where “and” joins values, the source holds several entries; their conditions need not be identical. Identical values can stand only once. The whole screen tested about 650,000 compounds, of which about 5,900 (0.91%) were called active. Cut-off read from the data, not from the text of the source: active = inhibition above about 50%; inactive = the rest. The full list was thinned out, with actives kept by preference.

These compounds were tested against Microphthalmia-associated transcription factor (Homo sapiens) (UniProt O75030) (assay: MITF inhibitors, primary screen, biochemical, AlphaScreen, human (AID 1259374;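 note: 0% = vehicle wells with protein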)). Conditions: AlphaScreen MITF homodimerization, bead proximity signal; at 2.6 µM; stronger effect = higher value.
Sequence of Microphthalmia-associated transcription factor (Homo sapiens) (O75030 whole entry, looked up): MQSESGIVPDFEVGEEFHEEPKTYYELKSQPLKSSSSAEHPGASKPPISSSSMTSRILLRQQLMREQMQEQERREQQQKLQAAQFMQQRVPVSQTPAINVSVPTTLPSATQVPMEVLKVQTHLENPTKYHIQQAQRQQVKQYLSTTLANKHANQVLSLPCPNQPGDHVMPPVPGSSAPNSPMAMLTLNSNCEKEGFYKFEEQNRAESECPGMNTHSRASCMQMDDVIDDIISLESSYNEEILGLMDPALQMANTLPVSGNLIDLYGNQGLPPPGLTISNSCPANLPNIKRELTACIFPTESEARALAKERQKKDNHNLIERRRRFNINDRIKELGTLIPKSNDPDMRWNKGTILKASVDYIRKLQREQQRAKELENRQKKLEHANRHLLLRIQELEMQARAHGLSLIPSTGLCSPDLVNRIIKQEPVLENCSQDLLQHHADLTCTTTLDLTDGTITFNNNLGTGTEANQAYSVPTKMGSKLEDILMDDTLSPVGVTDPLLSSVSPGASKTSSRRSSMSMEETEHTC

Structure (SMILES)	inhibition
Cc1ccc(C(NC(=O)Cc2ccccc2)c2ccc3cccnc3c2O)cc1 (centres undefined)	3.27% (inactive)
Cc1cc(OCCN2CCN(C)CC2)ccc1C(C)C	59.4% (active)
O=C(NCCc1ccccc1)c1c[nH]c2ccc(S(=O)(=O)N3CCc4ccccc43)cc2c1=O	5.29% (inactive)
CN1CCN(Cc2c(O)ccc3c2O/C(=C\c2ccccc2Cl)C3=O)CC1	2.25% (inactive)
O=C(CSc1nc2ccsc2c(=O)n1-c1ccc(Cl)cc1)N1CCCC1	-8.93% (inactive)
CCN(CC)CC(=O)Nc1nn(-c2ccccc2)nc1C(N)=O	-0.44% (inactive)
Cc1ccc(NC(=O)CNCCCSc2ccccc2)cc1C	75.4% (active)
CCN1CCN(CCCOc2ccc(C(C)=O)cc2OC)CC1	77.9% (active)
COc1cc(OC)c(OC)cc1CN1CCN(Cc2ccc(F)cc2)CC1	64% (active)
COc1cc(CN2CCN(Cc3cccnc3)CC2)cc(OC)c1OC	80.7% (active)
N#C/C(=C/c1ccc(-c2ccc(F)cc2)o1)C(=O)N1CCCCC1	-2.65% (inactive)
CCOc1ccc(C(=O)Nc2cccc(-c3nc4cc(C)cc(C)c4o3)c2)cc1[N+](=O)[O-]	8.35% (inactive)
CCN1CCN(CC(O)COc2cccc(C(=O)OC)c2)CC1 (centres undefined)	53.1% (active)
C=CCn1c(SCC(=O)Nc2nc3ccccc3s2)nc(O)cc1=O	67% (active)
O=C(NC1CC1)C1CCC(=O)N1Cc1ccccc1Cl (centres undefined)	-6.74% (inactive)
CC1CN(C(=O)COC(=O)c2cc(O)c(O)c(O)c2)CC(C)O1 (centres undefined)	54.2% (active)
O=C(Nc1cccc(Br)c1)N1CCC(CN2CCCC2)CC1	5.45% (inactive)
Cc1ccccc1CN1CCC(N2CCCCC2)CC1	32.6% (inactive)
O=C1Nc2c(Cl)cc(Cl)cc2/C1=N\N=C\c1ccc(O)c(O)c1O	80.2% (active)
COc1ccc(OCCOCCOc2ccc([N+](=O)[O-])cc2Cl)cc1	3.66% (inactive)
CCNC(=O)CSc1ccc(C)cc1	1.07% (inactive)
Cc1ccccc1OCc1nnc(SCC(=O)NC(C)(C)C)n1C	11.7% (inactive)
Cc1ccc(NC(=O)CSCC(=O)Nc2ccccc2F)cc1C	4.24% (inactive)
Nc1nc(NCCO)cc(Nc2ccc(C(F)(F)F)cc2)n1	-1.49% (inactive)

Structure (SMILES)	inhibition
COc1ccc(C(=O)N2CCN(Cc3cc(OC)c(OC)cc3OC)CC2)cc1	-7.92% (inactive)
COc1ccc(Cl)cc1-c1nc(SCC(=O)Nc2ccc([N+](=O)[O-])cc2C#N)n[nH]1	5.04% (inactive)
Clc1ccc(OCCOCCn2ccnc2)c(Br)c1	46.3% (inactive)
Cc1ccc(-c2c(C(=O)O)nnn2-c2nonc2N)cc1	3.35% (inactive)
O=C1N[C@H](CO)C(=O)N2CCN(Cc3cccc(F)c3)C[C@H]12	10.2% (inactive)
COc1ccc(-c2ncc(C)c(NC3CCN(Cc4ccccc4)CC3)n2)cc1	9.68% (inactive)
COc1cc(CN2CCN(Cc3ccccc3Br)CC2)cc(OC)c1	89.3% (active)
Cc1nnc(NC(=O)CSc2nc(C3CCCCC3)nc3ccccc23)s1	-12.8% (inactive)
COc1ccc(OC(=O)COc2ccc(Br)cc2)cc1	1.98% (inactive)
CCCS(=O)(=O)N1CCN=C1SCc1cccc(Cl)c1	18.8% (inactive)
CN(CCC(=O)Nc1cccc(F)c1)Cc1ccccc1	-7.29% (inactive)
CN(C)/N=C/C=C1\CCC/C(=C\c2ccc([N+](=O)[O-])cc2)C1=O	-2.41% (inactive)
COc1ccc(OC)c(CN2CCN(C3CCCCCC3)CC2)c1	49.2% (inactive)
CC(C)CCN1CCNC(=O)C1CC(=O)N1CCCO1 (centres undefined)	1.48% (inactive)
O=C(CCCn1c(SCC(=O)c2ccc(Cl)c(Cl)c2)nc2ccsc2c1=O)NCCc1ccccc1	2.74% (inactive)
O=C1NC(=O)N(c2ccccc2F)C(=O)/C1=C\c1ccco1	40% (inactive)
CCS(=O)(=O)N1CCC(c2nnc(C3CC3)s2)CC1	1.6% (inactive)
Cc1ccc(C(=O)Nc2cccc(C(=O)N/N=C/c3ccc(C#N)cc3)c2)cc1	2.24% (inactive)
O=c1cc(CNc2ccc(S(=O)(=O)N3CCCC3)cc2)c2cc3c(cc2o1)CCC3	10.1% (inactive)
COc1ccc(-c2csc3nc(C)n(N)c(=O)c23)cc1OC	14.4% (inactive)
Cc1c(C(=O)N2CCN(c3ccc(F)cc3)CC2)sc2ncn(CC(=O)N3CCC(C)CC3)c(=O)c12	9.34% (inactive)
Cc1noc(C)c1-c1cccc(C(=O)NCCCN2CCCC2=O)c1	12.4% (inactive)
COc1ccc2c(c1)CC(C(=O)Nc1ccc(-c3cn[nH]c3)cc1OCC(N)=O)CO2 (centres undefined)	52.7% (active)
COc1ccc(CCCOC(Cn2ccnc2)c2ccc(OC)cc2)cc1 (centres undefined)	-16.1% (inactive) and 0.54% (inactive)

Structure (SMILES)	inhibition
O=C(Nc1ccccc1)C(Cc1ccccc1)N1C(=O)c2ccccc2C1=O (centres undefined)	3.18% (inactive)
Cc1ccc(C)c(NCN2C(=O)CSC2=O)c1	17.9% (inactive)
CCOc1ccc(-c2ccc(C)c(NC(=O)c3cccs3)c2)nn1	0.28% (inactive)
O=C(c1ccc(C(=O)N2CCN(Cc3ccccc3)CC2)cc1)N1CCN(Cc2ccccc2)CC1	6.34% (inactive)
CCc1ccc(C(=O)N2CCN3C(=O)[C@H](CO)NC(=O)[C@H]3C2)cc1	-8.93% (inactive)
O=C(O)C1Nc2ccc(Cl)cc2C2C=CCC12 (centres undefined)	77% (active)
CCOc1cc2c(cc1/C=C1/NC(=O)N(CC(=O)Nc3ccccc3C)C1=O)OCO2	12.6% (inactive)
COc1cccc(CNCc2ccc(Br)cc2)c1OC	12.2% (inactive)
Cc1ccn2cc(-c3ccc(NS(=O)(=O)c4ccc(I)cc4)cc3)nc2n1	-8% (inactive)
COc1ccc(S(=O)(=O)N2CCN(CCNC(=O)c3ccc(-c4ccccc4)cc3)CC2)cc1	8.93% (inactive)
COc1cc(CN2CCOCC2)cc(OC)c1OC	5.88% (inactive)
O=C(N/N=C\c1ccc(Cl)cc1Cl)c1ccccc1O	9.14% (inactive)
CC1SC2(CCCCC2)N(c2ccc(F)cc2)C1=O (centres undefined)	-0.68% (inactive)
COc1cccc(CN2CCN(C(=O)c3ccccc3F)CC2)c1	56.7% (active)
Cc1ccc(NC(=O)Cn2c(=O)[nH]n(-c3ccccc3)c2=O)cc1C	-10.5% (inactive)
Cc1cc(S(=O)(=O)NC2CCCC2)ccc1-n1cnnn1	-4.47% (inactive)
COCCNC(=O)c1ccc(-c2cccc(OC)c2)nc1NCC1CC1	-12.1% (inactive)
Oc1cccc(/C=N/Nc2ccc(Cl)nn2)c1O	89.8% (active)
COc1cc(N/N=C(\C)c2ccc([N+](=O)[O-])cc2)ncn1	9.19% (inactive)
CN(C)/N=C/C=C1\CCC/C(=C\C=N\N(C)C)C1=O	17.4% (inactive)
CN(C)c1cc(NCCN2CCC3(CC2)OCCO3)c2c3c(onc13)-c1ccccc1C2=O	50.7% (active)
CC(C)N1CCN(C(=O)CC2(c3ccccc3)CC(=O)N(CCc3ccccn3)C2=O)CC1 (centres undefined)	18.7% (inactive)
O=C(Nc1ccc(C(=O)N2CCCCC2)cc1)c1cccc(I)c1	-4.21% (inactive)
CN1C(=O)CSC1=Nc1ccc(Cl)c(Cl)c1	-5.98% (inactive)

Structure (SMILES)	inhibition
Cn1c(CC(=O)NNC(=O)CNC(=O)c2ccc(Br)cc2)nc2ccccc21	8.22% (inactive)
C=CCN1C(=O)/C(=C\c2cc(OC)ccc2OC)C(=O)NC1=S	18.8% (inactive)
COCCn1c(=S)[nH]c2cc(C(=O)NCCC3=CCCCC3)ccc2c1=O	0.32% (inactive)
COc1ccccc1N(C(C)=O)C1C=CS(=O)(=O)C1 (centres undefined)	1.71% (inactive)
CC1CN(CCOc2ccc(Cl)c3ccccc23)CC(C)O1 (centres undefined)	27.1% (inactive)
O=c1cc(Cc2n[nH]c(=S)n2-c2ccc(F)cc2)[nH]c(=O)[nH]1	8.67% (inactive)
COc1cc(C=O)ccc1OCC(=O)c1ccc(C)c(C)c1	11.1% (inactive)
CN1CCN(CCOCCOc2ccccc2Cl)CC1	53.8% (active)
CCOC(=O)c1ccccc1NC(=O)C1CC(=O)N(c2ccc(Cl)c(Cl)c2)C1 (centres undefined)	-0.38% (inactive)
Cc1cn2c(=O)c(C(=O)Nc3ccc(Br)c(C)c3)cnc2s1	3.85% (inactive)
O=C(Nc1ccc(C(=O)O)c(C(=O)O)c1)c1cccc(N2C(=O)c3ccc([N+](=O)[O-])cc3C2=O)c1 (tested in a mixture with another compound)	11.7% (inactive)
COc1ccc2c(c1)CC(c1nc3ccc(-c4cccnc4)cc3o1)CO2 (centres undefined)	-9.3% (inactive)
COc1ccccc1C(=O)NCC(c1ccc2c(c1)CCCN2C)N1CCOCC1 (centres undefined)	-1.79% (inactive)
COCCCNC(=O)Nc1ccc(Cl)c(Cl)c1	9.41% (inactive)
CN(C)CCN(C)Cc1c(F)cccc1Cl	49.6% (inactive)
O=C(CSc1ccccc1)Nc1nc(-c2ccccn2)cs1	0.84% (inactive)
OC1(Cc2ccccc2)CCN(Cc2ccncc2)CC1	1.54% (inactive)
CC1CN(C(=O)COc2ccc(C(C)C)cc2Br)CC(C)O1 (centres undefined)	-0.26% (inactive)
O=C(c1cccc(Cl)c1)N1CCN(Cc2cccnc2)CC1	59.4% (active)
CCOc1cc(C2C3=C(CCCC3=O)N(CC)C3=C2C(=O)CCC3)cc(Cl)c1O	3.45% (inactive)
CCCCC(=O)NCc1ccc(F)cc1	56.8% (active)
COC(=O)c1c(OC2CCCC2)cc(=O)n2c1CCN(Cc1cccnc1)CC2	2.84% (inactive)
